# Results from PubChem BioAssay (EPA / NIEHS).
# Active and inactive are the calls of the source. The calls were made as follows: active = hit-call score of the fitted dose curve at least 0.9, where 1 is the maximum; inactive = score below 0.9.
# Test system: not listed separately
# Assay: ATG_PBREM_CIS: Attagene CIS-FACTORIAL HepG2 Assay for human Phenobarbital-responsive Enhancer Module (PBREM) (AID 2282955)
# Settings: HepG2 PBREM cis-reporter, Attagene multiplexed transcription; actives raise or lower the signal
# Summary of the method: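 Endogenous transcription factors in human liver HepG2 cells drive a PBREM cis-element reporter, whose transcript level after 24 h treatment is quantified by RT-PCR with capillary electrophoresis; activity fitted in both directions against DMSO.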
row,SMILES,outcome
1,Cc1cc(C)c(S(=O)(=O)O)cc1N=Nc1cc(S(=O)(=O)O)c2ccccc2c1O,inactive
2,CCCc1c(OCCCCc2nn[nH]n2)ccc(C(C)=O)c1O,inactive
3,c1cc(N(CC2CO2)CC2CO2)ccc1Cc1ccc(N(CC2CO2)CC2CO2)cc1 (stereo unspecified),inactive
4,CCCCCCOC(=O)CCCCCCCC(=O)OCCCCCC,inactive
5,O=C(O)Cc1c[nH]c2ccccc12,inactive
6,CCCCCCCCCCC1CO1 (stereo unspecified),inactive
7,NCc1ccccc1,inactive
8,O=[N+]([O-])c1ccc2nc[nH]c2c1,inactive
9,CC(C)CC(=O)O,inactive
10,C[Si](C)(C)O[Si](C)(C)O[Si](C)(C)C,inactive
11,Cc1cccnc1,inactive
12,Cc1ccccc1S(N)(=O)=O,inactive
13,C=C(C)C(=O)OCC1CCCO1 (stereo unspecified),inactive
14,CC(C)CC(=O)CC(C)CC(C)C (stereo unspecified),inactive
15,CCCOCCC,inactive
16,CN(C)CCCN1c2ccccc2CCc2ccc(Cl)cc21,inactive
17,CC/C=C\CC1=C(C)CCC1=O,inactive
18,C[C@H]1C[C@H]2[C@@H]3CCC4=CC(=O)C=C[C@]4(C)[C@@]3(F)[C@@H](O)C[C@]2(C)[C@@]1(O)C(=O)CO,inactive
19,COCCCN,inactive
20,CC(=O)c1nccs1,inactive
21,OCCN(CCO)c1cccc(Cl)c1,inactive
22,O=C(O)c1nc(Cl)c(Cl)c(Cl)c1Cl,inactive

# Biological target: Paired box protein Pax-6 (Homo sapiens) (UniProt P26367)
# Sequence (P26367 whole entry, looked up): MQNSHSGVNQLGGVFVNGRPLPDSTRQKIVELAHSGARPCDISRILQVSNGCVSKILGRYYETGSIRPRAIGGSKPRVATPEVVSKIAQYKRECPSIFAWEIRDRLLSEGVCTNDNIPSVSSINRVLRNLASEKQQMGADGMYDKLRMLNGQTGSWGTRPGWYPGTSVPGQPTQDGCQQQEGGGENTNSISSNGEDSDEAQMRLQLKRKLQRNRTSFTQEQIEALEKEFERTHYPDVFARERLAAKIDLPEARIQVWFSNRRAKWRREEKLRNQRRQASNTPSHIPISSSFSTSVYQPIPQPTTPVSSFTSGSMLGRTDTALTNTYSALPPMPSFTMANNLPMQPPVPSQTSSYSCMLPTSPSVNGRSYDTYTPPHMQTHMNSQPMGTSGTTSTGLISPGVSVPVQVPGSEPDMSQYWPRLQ
# Assay: ATG_Pax6_CIS: Attagene CIS-FACTORIAL HepG2 Assay for human Paired Box 6 (PAX6) (AID 2282956)
# Settings: HepG2 CIS-FACTORIAL PAX6 reporter transcription, RNA readout; actives raise or lower the signal
# Summary of the method: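 Read-out is reporter transcript level, measured by RT-PCR with fluorescent primer extension and capillary electrophoresis after 24 h dosing of transfected HepG2 cells. Activity in either direction fitted relative to DMSO control.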
SMILES,outcome,AC50
CC1(C)S[C@@H]2[C@H](NC(=O)[C@H](N)c3ccccc3)C(=O)N2[C@H]1C(=O)O,inactive,
CCC(C)(CCC(C)C)C(=O)O (stereo unspecified),inactive,
Cc1cc(C)c(S(=O)(=O)O)cc1N=Nc1cc(S(=O)(=O)O)c2ccccc2c1O,inactive,
CCCc1c(OCCCCc2nn[nH]n2)ccc(C(C)=O)c1O,inactive,
Clc1ccccn1,inactive,
c1cc(N(CC2CO2)CC2CO2)ccc1Cc1ccc(N(CC2CO2)CC2CO2)cc1 (stereo unspecified),,9.31 µM (active)
CCCCCCOC(=O)CCCCCCCC(=O)OCCCCCC,inactive,
CC1=NN(c2cc(Cl)c(S(=O)(=O)O)cc2Cl)C(=O)C1N=Nc1ccc(S(=O)(=O)O)cc1 (stereo unspecified),inactive,
O=C(O)Cc1c[nH]c2ccccc12,inactive,
CCCCCCCCCCC1CO1 (stereo unspecified),inactive,
NCc1ccccc1,inactive,
O=[N+]([O-])c1ccc2nc[nH]c2c1,inactive,
CCCCn1cc[n+](C)c1,inactive,
CC(C)CC(=O)O,inactive,
C[Si](C)(C)O[Si](C)(C)O[Si](C)(C)C,inactive,
Cc1cc(O)cc(C)c1Cl,inactive,
CC(C)n1c(/C=C/[C@@H](O)C[C@@H](O)CC(=O)O)c(-c2ccc(F)cc2)c2ccccc21,inactive,
CC1=C(CC=O)C(C)(C)CCC1,inactive,
CC(O)(P(=O)(O)O)P(=O)(O)O,inactive,
Cc1cccnc1,inactive,

SMILES,outcome,AC50
Cc1ccccc1S(N)(=O)=O,inactive,
C=C(C)C(=O)OCC1CCCO1 (stereo unspecified),inactive,
OCCOCCOCCOCCOCCO,inactive,
C1=CCC=C1,inactive,
CC(C)CC(=O)CC(C)CC(C)C (stereo unspecified),inactive,
CCCOCCC,inactive,
CN(C)CCC(c1ccc(Cl)cc1)c1ccccn1 (stereo unspecified),inactive,
CN(C)CCCN1c2ccccc2CCc2ccc(Cl)cc21,,11.1 µM (active)
CC/C=C\CC1=C(C)CCC1=O,inactive,
C[C@H]1C[C@H]2[C@@H]3CCC4=CC(=O)C=C[C@]4(C)[C@@]3(F)[C@@H](O)C[C@]2(C)[C@@]1(O)C(=O)CO,,69 µM (active)
COC(OC)C(C)c1ccccc1 (stereo unspecified),inactive,
F[B-](F)(F)F,inactive,
COCCCN,inactive,
CC1=CCCC(C)(C)C12CCC(C)O2 (stereo unspecified),inactive,
CC(=O)c1nccs1,inactive,
COc1ccccc1OCC(O)CO (stereo unspecified),inactive,
OCCN(CCO)c1cccc(Cl)c1,inactive,
O=C(O)c1nc(Cl)c(Cl)c(Cl)c1Cl,inactive,
CC=CC(=O)O,inactive,
